# This is a sample that favours compounds with a hit; in the whole collection about 3.6% have one here.
# Mtb hypoxia rep = inhibitors of hypoxia-regulated fluorescent reporter in Mycobacterium tuberculosis. M. tuberculosis hypoxia-regulated fluorescent reporter, fluorescence. fluorescence inhibition, % (no concentration beside the values). 300,000 compounds, 0.1% hits; in the data active means fluorescence inhibition mostly above about 23%, no sharp cut-off; inactive means mostly below about 17%
# GDH-TPI counter-1 = inhibits GDH-TPI coupling enzymes, artifact for Mtb FBA screen. AID 588335. inhibition, % at 4.8 µM. GDH-TPI coupled enzyme counterscreen, NADH absorbance. 360,000 compounds, 1.2% hits; in the data active means inhibition above about 30%;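 further: 0% = DMSO wells and 100% = wells lacking the enzyme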
# Mtb betalactam = beta-lactam sensitization of Mtb H37Rv | M. tuberculosis H37Rv growth with meropenem, percent inhibition | inhibition, % at 25 µM | 330,000 compounds, 0.27% hits; call rule not given here;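 further: growth measured after seven days incubation then overnight dye step; 0% = bacteria only wells and 100% = bacteria with antibiotic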
# DUSP3 inh = DUSP3 (human) phosphatase inhibition; inhibition, % at 13.3 µM; 290,000 compounds, 0.52% hits; AID 1654; recombinant VHR phosphatase, pNPP absorbance; in the data active means inhibition above about 50%
# Target sequence (P51452 whole entry, looked up): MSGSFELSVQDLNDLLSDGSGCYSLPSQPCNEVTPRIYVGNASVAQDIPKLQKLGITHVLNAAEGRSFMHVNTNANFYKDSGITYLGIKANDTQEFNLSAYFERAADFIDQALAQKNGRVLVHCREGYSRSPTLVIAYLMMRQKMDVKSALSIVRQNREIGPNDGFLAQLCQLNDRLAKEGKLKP
# FBA Mtb inh = inhibits M. tuberculosis FBA enzyme. P9WQA3. purified M. tuberculosis FBA, fluorescence read-out. inhibition, % at 1 µM. 360,000 compounds, 2.3% hits. AID 588726;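 further: 0% = vehicle and 100% = reference inhibitor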
# Target sequence (P9WQA3 whole entry, looked up): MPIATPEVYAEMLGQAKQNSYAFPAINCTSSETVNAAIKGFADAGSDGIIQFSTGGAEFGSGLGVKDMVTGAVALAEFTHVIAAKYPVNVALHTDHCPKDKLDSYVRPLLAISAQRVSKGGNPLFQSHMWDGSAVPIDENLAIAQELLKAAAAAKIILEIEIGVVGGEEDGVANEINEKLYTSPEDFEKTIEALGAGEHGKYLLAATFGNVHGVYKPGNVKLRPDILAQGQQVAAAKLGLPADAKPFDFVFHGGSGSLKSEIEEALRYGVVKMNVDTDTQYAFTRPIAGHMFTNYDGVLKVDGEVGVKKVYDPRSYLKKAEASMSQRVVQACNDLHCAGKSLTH
# Mtb FBA inh conf = confirmation of M. tuberculosis fructose-bisphosphate aldolase inhibitors; shares compounds with FBA Mtb inh; purified M. tuberculosis FBA, fluorescence read-out; inhibition, % at 1 µM; 5,600 compounds, 78% hits; AID 651616;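 further: 0% = vehicle wells and 100% = reference inhibitor wells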
# GDH-TPI counter-2 = counter-screen for M. tuberculosis FBA inhibitors: GDH-TPI coupled enzyme inhibition | shares compounds with FBA Mtb inh | GDH-TPI coupled enzyme counterscreen, fluorescence | inhibition, % at 1 µM | 5,600 compounds, 81% hits; in the data active means inhibition above about 10%
# An asterisk follows results filed as active; . = no result shown; + = active, no number. Unless noted, no stated cut-off is given here; in the data, active means inhibition above about 27%; inactive means the rest.
SMILES,Mtb hypoxia rep,GDH-TPI counter-1,Mtb betalactam,DUSP3 inh,FBA Mtb inh,Mtb FBA inh conf,GDH-TPI counter-2
COc1ccc(CNc2oc(C)nc2C#N)cc1,5.0,1.0,-7.5,8.8,-5.5,.,.
NC(Cc1ccc(O)cc1)c1nnc(C(CCC(=O)O)NC(=O)C2CCNCC2)o1 (stereo not given),15.1,.,.,.,.,.,.
COc1ccc(SCC(C)CN2CCC(C(C)(C)C)CCC2=O)cc1 (stereo not given),11.4,.,.,.,.,.,.
CN1C(=O)C2C(C=Cc3ccccc3)N3C(=O)CN(CCO)C(=O)[C@@]3(C)C2C1=O (stereo not given in full),6.4,.,.,.,.,.,.
Cc1cc(C=NNC(=O)C(O)(c2ccccc2)c2ccccc2)c(C)n1-c1ccc(C(=O)O)cc1,0.2,.,.,.,.,.,.
O=C(NCc1cccnc1)c1cnn2ccccc12,-0.1,6.2,-3.7,8.7,30.1*,192.5*,140.4*
COc1cc2[nH]c3c(N4CCN(c5ccccn5)CC4)ncnc3c2cc1OC,6.2,0.0,98.7,39.4,28.6*,-5.4,-6.7
COc1cccc(-c2c(-c3cc(OC)cc(OC)c3)n(C)c3ccc(-c4cccc5[nH]ccc45)cc23)c1,7.8,25.2,7.3,.,54.1*,+,+
CC(SCc1nc2sc3c(c2c(=O)[nH]1)CCCC3)C(=O)Nc1ccccn1 (stereo not given),5.8,6.0,0.2,.,37.4*,127.3*,92.4*
CCOC(=O)CCc1c(C)c2ccc(OCC(=O)OC(C)C)cc2oc1=O,22.0,12.6,7.9,9.1,66.7*,54.1*,41.4*
CC=CC=CC(=O)Nc1cccc(C2=NOC3(C2)CC(C(N)=O)N(C(=O)C2CCC(=O)N2)C3)c1 (stereo not given),6.8,.,.,.,.,.,.
Cc1nn2c(=O)c(NC(=O)c3ccc(Cl)cc3)cnc2s1,3.8,6.9,2.6,-19.7,65.0*,43.8*,28.4*
CCN(CC)CCN1C(=O)c2ccccc2NC1c1ccc(F)cc1 (stereo not given),-2.3,13.3,-5.1,7.1,45.0*,129.1*,117.2*
CCOC(=O)C1C2COc3ccc(Br)cc3C2N2C(=O)CN(Cc3ccc(C)cc3)C(=O)[C@@]12C (stereo not given in full),-9.4,.,.,.,.,.,.
Cc1nn(-c2ccc(F)cc2)c2sc(C(=O)OC3CCOC3=O)cc12 (stereo not given),.,8.4,3.7,1.5,86.0*,74.2*,59.0*
CC(C)(C)CN1C(=O)C(=O)NCC1Cc1ccc(O)cc1 (stereo not given),7.2,.,.,.,.,.,.
Cc1ccc(Nc2c(-c3ccc(N4CCOCC4)cc3)nc3ncccn23)cc1C,6.3,7.2,5.1,11.4,1.3,.,.
CN(C)C=Nc1c(C#N)cnn1-c1ncnc2sc(-c3ccccc3)cc12,2.7,.,.,.,.,.,.
O=C(Cc1cc(=O)[nH][nH]1)NN=C/C(Cl)=C/c1ccccc1,5.3,.,.,.,.,.,.
COc1ccc(/C=C2\OC(=O)c3c(OC)cccc32)cc1OC,6.8,6.4,7.2,23.5,30.4*,124.8*,96.6*
CCc1cccc(NC(=S)Nc2cccc3ccccc23)c1,-4.7,7.4,-5.2,43.7,46.1*,86.1*,76.7*
CN1C2CCC1CC(OC1c3ccccc3CCc3ccccc31)C2 (stereo not given),14.0,.,.,.,.,.,.
N#C/C(=C\N1CCN(Cc2ccc3c(c2)OCO3)CC1)c1nc2ccccc2s1,3.0,25.6,90.2,31.6,0.8,.,.
CC1CN(C(C)CO)C(=O)c2cccc(NS(=O)(=O)c3ccccc3)c2OC1CN(C)CC1CC1 (stereo not given),5.0,.,.,.,.,.,.
CCOc1ccc(Br)cc1C(=O)NN=Cc1ccccn1,1.3,.,.,.,.,.,.
SMILES,Mtb hypoxia rep,GDH-TPI counter-1,Mtb betalactam,DUSP3 inh,FBA Mtb inh,Mtb FBA inh conf,GDH-TPI counter-2
COc1ccc2c(c1)cc(C(=O)N[C@@H](Cc1ccccc1)C(=O)O)n2C,17.2,0.7,-1.8,-20.5,91.7*,121.3*,87.5*
C/C(C=NNC(=O)c1ccncc1)=C\c1ccc(C(C)C)cc1,11.1,.,.,.,.,.,.
Cc1ccccc1S(=O)(=O)c1cc2ccccc2nc1N,-14.8,9.5,-0.4,28.6,46.2*,+,+
COc1cc(OC)cc(C(=O)/C=C2\Sc3ccccc3N2C)c1,-1.9,11.7,0.7,8.4,2.0,.,.
CCCCNc1c(-c2ccc(SC(C)CC)c(OC)c2)nc2ccc(Cl)cn12 (stereo not given),4.5,10.8,99.6,.,16.1,.,.
O=C(NC(=S)Nc1ccccc1O)c1ccc(-c2ccc(Cl)cc2)o1,.,15.2,88.7,31.9,6.7,.,.
CCCCn1nnnc1NCc1cccnc1,.,8.3,-0.3,22.7,29.7*,+,+
COc1cc(C(=O)NN=Cc2cn(Cc3ccccc3)c3ccccc23)ccc1O,9.4,.,.,.,.,.,.
COc1ccc(Cn2c(N)c(C(=O)NCc3ccco3)c3nc4ccccc4nc32)cc1,0.9,5.8,99.4,26.1,61.4*,190.1*,158.1*
CN(C)CCCN(Cc1cc2cc3c(cc2[nH]c1=O)OCO3)C(=S)NCc1ccco1,-5.2,8.2,-1.0,20.4,27.3*,+,+
Cc1c(OC(C)C(=O)NCCCN2CCOCC2)ccc2c1oc(=O)c1ccccc12 (stereo not given),13.2,-5.5,-1.1,9.1,74.3*,2.4,-4.9
COc1ccc2nc(CC(C)(C)CC(=O)O)c[n+]([O-])c2c1,8.3,8.8,-14.3,-2.0,63.6*,+,+
COc1ccc(S(=O)(=O)Nc2ccccc2C(=O)Nc2nc(-c3ccc(F)cc3)cs2)cc1OC,3.4,10.8,-1.6,2.6,32.8*,92.4*,67.9*
Cc1ccc2nc(-c3ccc(C#N)cc3)c(Cc3ccccc3C(F)(F)F)n2c1,.,.,.,.,78.5*,29.4*,26.7*
COc1ccccc1-c1nnc(N)s1,-2.4,3.8,10.0,-9.6,46.1*,85.8*,75.7*
CC(C)CN1CCC(=O)N(C(COc2ccccc2)Cc2ccccc2)CC1 (stereo not given),7.0,.,.,.,.,.,.
COCCN1C(=O)NC(c2ccco2)C(C(C)=O)=C1C (stereo not given),0.0,.,.,.,.,.,.
COc1ccc(C2CC(=O)C=C(c3cc(Cl)cc(Cl)c3)C2)cc1 (stereo not given),5.9,.,.,.,.,.,.
COc1cccc(/C=C(/C#N)c2nc3ccccc3[nH]2)c1OC(C)C(=O)O (stereo not given),10.1,19.1,5.0,6.9,3.4,.,.
COc1cccc(NC(=S)Nc2cccc3ccccc23)c1,-4.7,-1.7,22.3,10.5,21.3,.,.
